Pf growth 48h: Primary qHTS for delayed death inhibitors of the malarial parasite plastid, 48 hour incubation. hit rate 5.9% among 310,000. P. falciparum luciferase growth in erythrocytes, 48 h. Potency, µM (series often up to 28.7 µM), for inactives: top-dose activity change, negative = inhibition, usual class: inhibitors; note: potency is the fitted concentration of half-maximal effect; % is set by controls: 0 for no effect and ±100 for the full control effect
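Firefly luciferase activity from engineered P. falciparum reports growth; inhibitors lower the luminescent signal. Cultures contained 2% hematocrit erythrocytes at 0.1% final parasitemia.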
Pf growth 96h: Primary qHTS for delayed death inhibitors of the malarial parasite plastid, 96 hour incubation. P. falciparum luciferase reporter growth, 96 h. Potency, µM (doses to about 28.7 µM), without a hit: top-dose activity change, negative = inhibition, actives largely listed as inhibitors. hit rate 6.9% among 320,000. AID 504834, 2011; note: potency is the fitted concentration of half-maximal effect; % is set by controls: 0 for no effect and ±100 for the full control effect
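Compounds incubated with erythrocytes infected by luciferase-expressing P. falciparum (2% hematocrit, 0.05% parasitemia final) for 96 hours, 37 C in 5% CO2. Growth inhibition scored as decreased luciferase luminescence.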
HCV inhibitor: qHTS Assay for Inhibitors of Hepatitis C Virus (HCV). Huh7.5.1 HCVcc-Cre infection, luciferase reporter, 44 h. Potency, µM (series often up to 41.8 µM), inactives show top-dose activity change, negative = inhibition, usual class: inhibitors. hit rate 3.4% among 340,000. AID 651820, 2012; note: potency is the fitted concentration of half-maximal effect; % is set by controls: 0 for no effect and ±100 for the full control effect
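Infectious HCV cell culture screen: compound-treated cells (1,000/well, pre-plated 4 h) are infected with HCVcc-Cre at roughly 0.5 moi and grown 44 h. Infection is quantified by luciferase signal after 15 min substrate incubation at room temperature.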
Sm TGR inh: qHTS Assay for the Inhibitors of Schistosoma Mansoni Peroxiredoxins. Schistosoma mansoni thioredoxin glutathione reductase (TGR), Q962Y6. purified TGR, DTNB reduction, TNB absorbance 405 nm. Potency, µM (titrated, usually from 114 µM), inactives show top-dose activity change, negative = inhibition, usual class: inhibitors. hit rate 3% among 360,000. AID 485364, 2010; note: potency is the fitted concentration of half-maximal effect; % is set by controls: 0 for no effect and ±100 for the full control effect; nearly all actives have a fitted effect of over 60% in size
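Kinetic colorimetric format: TGR-catalysed, NADPH-driven DTNB reduction monitored via TNB absorbance. Enzyme dispensed at 20 nM; compound exposure 15 min at room temperature before reaction start.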
HCMV antiviral: qHTS Assay for inhibitors of the human cytomegalovirus (HCMV); HFF cells, HCMV-luciferase reporter, 72 h; active compounds read low; activity change, negative = inhibition, % at 57.5 µM; hit rate 4.5% among 410,000; AID 1259415, 2018; in the data active = activity change below about -60%; inconclusive = no clear call, values can overlap the other calls; inactive = above about -39%; note: % is set by controls: 0 for no effect and ±100 for the full control effect
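HFF cells seeded 16 h at 37C, treated with compounds, infected with luciferase-reporter HCMV at MOI 1 PFU/cell; luciferase read at 72 h post infection, normalized to buffer-only and Salinomycin controls.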
SARS PLpro yeast: qHTS of Yeast-based Assay for SARS-CoV PLP | S. cerevisiae expressing SARS-CoV PLpro, growth rescue | hit rate 0.19% among 330,000 | Potency, µM (series often up to 32.9 µM), inactives show at the highest dose activity, positive = growth rescue, usual class: activators | AID 485353, 2010; calls by dose curve; note: potency is the fitted concentration of half-maximal effect; 0% is about no effect; nearly all actives have a fitted effect of over 55% in size
Starred values were filed as active, the others as inactive; ? = inconclusive; · = no result given; [ ] = remark or other dose. Hits are enriched below; roughly 15% of the tested compounds scored in any of these assays. Unless noted, calls come from the whole dose curve; as a rule, active = well fitted curve in the direction sought with a large enough effect; inconclusive = small, poorly fitted or top-dose-only effect, or another doubt; inactive = no such curve, though single readings can be large; an effect the other way counts as inactive or inconclusive.

SMILES	Pf growth 48h	Pf growth 96h	HCV inhibitor	Sm TGR inh	HCMV antiviral	SARS PLpro yeast
O=C1NC(=O)N(Cc2ccccc2)C(=O)/C1=C\C=C\c1ccco1	14.2%	?	-14.6%	10µM*	-98.3*	-0.9%
CCCNC(=O)c1ccc(N2CCC3(CC2)CC(c2cccc(Br)c2)=NO3)c(N)c1	11.7µM*	?	?	-1.0%	-18.0	-24.1%
Cn1c(=O)n(Cc2ccc(Cl)cc2)c(=O)c2c1nc1n2CCN1Cc1ccco1	?	13.1µM*	15.8µM*	-2.1%	-86.3*	7.5%
COc1ccccc1CNC(=O)[C@H](C)NC(=O)C1CCN(C(=O)[C@@H](N)CC(C)C)CC1	2.3%	-11.2%	10.5%	0.5%	-3.8	-1.1%
Cc1ccccc1CN1CCc2c(OCC(=O)N3CCCc4ccccc43)cccc2C1=O	?	14.7µM*	12.6µM*	4.7%	-61.6*	8.1%
Brc1ccc(C2=CSC3=NCCN23)cc1	?	29.0%	-20.3%	-9.9%	54.7	-0.5%
c1ccc(Nc2nnc(-c3ccc4c(c3)OCO4)o2)cc1	·	·	·	·	-39.6	·
CN1CCN(C(=O)c2ccc3c(Cl)c4c(nc3c2)CCCC4)CC1	-29.9%	13.1µM*	4.4%	-32.3%	-34.1	0.6%
Cc1cccc(CS(=O)(=O)c2ncc(Cl)c(C(=O)NCc3ccccc3)n2)c1	31.8%	0.0%	?	7.94µM*	-92.4*	0.7%
C/C(=N\NC(=O)c1cccc(C)c1)c1cccc(NC(=O)c2ccco2)c1	37.1%	0.0%	-7.1%	3.4%	56.5	-4.2%
Cc1ccc(CCNC(=O)c2cc3n(n2)CCCN(Cc2ccc(C)cc2)C3=O)cc1	·	·	·	-3.8%	-3.0	·
Cc1cc(C)cc(CSc2ccc(S(=O)(=O)N3CCCC3)cn2)c1	9.28µM*	9.28µM*	?	-20.7%	-22.9	-11.2%
COc1cc(CN2CCNC(=O)C2CC(=O)N2CCCN(C(C)=O)CC2)cc(OC)c1 (stereo not drawn)	0.2%	-18.6%	19.8%	31.6µM*	·	-4.0%
CCN(CC)C(=O)[C@H]1C[C@H](CC(=O)NC(C)(C)C)C(=O)N2CCc3c([nH]c4cc(CCC(=O)N(C)C)ccc34)[C@]12C	·	·	-0.5%	·	19.6	5.6%
Cc1onc(-c2ccccc2Cl)c1C(=O)O/N=C(\N)c1ccc([N+](=O)[O-])o1	3.7µM*	14.7µM*	?	?	-19.4	-6.6%
C/C=C/C=C/C(=O)[C@@H]1[C@@H]([C@]2(C)OC(=O)C(C)=C2O)[C@H]2/C(=C(O)/C=C/C=C/C)C(=O)[C@]1(C)C(=O)C2(C)O (stereo partly drawn)	-25.3%	7.38µM*	-3.0%	10µM*	-2.9	0.5%
O=[N+]([O-])c1ccc(-c2cn3c(n2)CCC3)cc1	72.0%	101.7%	-0.6%	12.8%	45.3	-0.7%
COc1ccc(-c2nc(C)c(CCNC(=O)c3ccco3)s2)cc1	·	·	·	-4.4%	58.0	·
C[n+]1c2n(c3ccccc31)N=C(c1ccccc1)CS2	2.08µM*	?	-17.4%	-6.7%	-92.3*	1.2%
CCOC(=O)c1c(C)c(-c2ccccc2)n(CC(=O)Nc2cccc(C)c2C)c1C	·	·	·	8.6%	12.4	·
Cc1cc(Br)c(NC(=O)COn2nnc3ccc(S(C)(=O)=O)cc32)c(Br)c1	-9.8%	-4.1%	0.2%	-6.3%	-29.9	1.9%
CCOc1ccccc1NC(=O)CCCn1cc([N+](=O)[O-])cn1	11.1%	3.29µM*	-20.5%	1.2%	19.8	-4.0%
Clc1ccc2c(NNc3ccccc3Cl)ccnc2c1	?	?	-1.1%	-16.2%	9.2	3.8%
CCCCn1c(N)c(N(CCC(C)C)C(=O)c2cc(-c3ccco3)nc3ccccc23)c(=O)[nH]c1=O	?	-18.5%	25.7%	-13.9%	-39.3	-18.0%
COc1ccc(C(=O)NCC(=O)NCC2(N(C)C)CCCCC2)cc1OC	·	?	4.7%	2.7%	-13.7	-0.6%
SMILES	Pf growth 48h	Pf growth 96h	HCV inhibitor	Sm TGR inh	HCMV antiviral	SARS PLpro yeast
Cn1nc(-c2ccc(C(=O)Nc3ccc(F)cc3)cc2)c2ccccc2c1=O	?	8.0%	?	3.5%	-29.8	-0.9%
CN(O)/C=N/C(=S)Nc1ccc(Cl)cc1Cl	-3.0%	10.1%	-3.6%	0.562µM*	?	0.2%
CCOC(=O)c1c(NC(=O)CSc2nnc3c(Cl)cc(Cl)cn23)sc2c1CCC2	2.2%	-29.8%	?	-5.3%	7.8	-10.4%
COc1ccc(CN(C)C(=O)Cn2cc(C)c(=O)[nH]c2=O)cc1OC	·	·	25.3%	·	11.2	·
COc1ccc(CN2CCSCC2)cc1C	6.5%	·	-3.7%	-1.0%	6.7	-9.0%
CC(C)(C)N1CC(c2nc3ccccc3n2CCOc2ccccc2)CC1=O (stereo not drawn)	·	5.86µM*	4.9%	3.5%	29.3	-0.5%
Cc1ccc(OCc2nnn(CC(=O)NS(=O)(=O)c3c(C)noc3C)c2-c2ccccc2)cc1	·	·	·	·	-34.3	·
CCCCC1=CC2=CC(=O)C(C)(OC(=O)CC)C(=O)C2=CN1c1ccccc1 (stereo not drawn)	10.4µM*	13.1µM*	-0.8%	4.4%	·	0.0%
Cc1cccc(NC(=S)NCCc2ccccc2)n1	?	?	-24.5%	?	-72.4*	0.5%
Cc1cc(SCC(=O)c2ccc(O)c(O)c2)n2nc(C)c(-c3ccccc3)c2n1	?	?	11.2µM*	-0.4%	-29.8	?
CC1(c2ccc([N+](=O)[O-])cc2)NC(=O)N(CC(=O)Nc2cccnc2Cl)C1=O (stereo not drawn)	4.1%	11.7µM*	-21.3%	1.1%	-4.6	0.0%
Cc1nn(Cc2ccccc2Cl)c2sc(C(=O)Nc3ccccc3N3CCOCC3)cc12	?	?	12.6µM*	6.6%	?	-4.0%
COc1cccc(NC(=O)/C=C/c2ccco2)c1	306.3%	257.9%	-9.4%	10µM*	15.9	-4.1%
O=C(Nc1ccc(N2CCN(C(=O)c3ccco3)CC2)c(Cl)c1)c1cccs1	5.22µM*	·	?	0.5%	-18.7	-10.2%
C#CCOCCOCCOCCNc1nc(N2CCN(C(=O)[C@H](C)n3cc(CCC(=O)O)nn3)CC2)nc(N2CCN(C(=O)[C@H](C)n3cc(CCC(=O)O)nn3)CC2)n1	·	·	-1.5%[8.37 µM]	·	0.6	·

Assay outcomes as filed in PubChem.
